Screening data as filed in PubChem.
Most compounds without a hit are left out; they make up all but 1.8% or so of the library.
GRK2 inh – inhibitors of human GRK2 displacing RNA aptamer; P25098; inhibition of aptamer binding, % at 10 µM; hit rate 0.59% among 330,000; bead flow cytometry, FAM-aptamer displacement from GRK2; AID 488847;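 active means inhibition of aptamer binding above 40%, roughly 3 SD of noise, on plates passing a quality check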;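 further: median bead fluorescence of bound FAM aptamer so fluorescent compounds give negative values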
PKD1 kinase inh – blocks activity of human protein kinase D1; Q15139; PKD1 kinase fluorescence polarization assay; inhibition, % (test concentration not listed); hit rate 0.056% among 200,000; AID 797
Target sequence (Q15139 whole entry, looked up): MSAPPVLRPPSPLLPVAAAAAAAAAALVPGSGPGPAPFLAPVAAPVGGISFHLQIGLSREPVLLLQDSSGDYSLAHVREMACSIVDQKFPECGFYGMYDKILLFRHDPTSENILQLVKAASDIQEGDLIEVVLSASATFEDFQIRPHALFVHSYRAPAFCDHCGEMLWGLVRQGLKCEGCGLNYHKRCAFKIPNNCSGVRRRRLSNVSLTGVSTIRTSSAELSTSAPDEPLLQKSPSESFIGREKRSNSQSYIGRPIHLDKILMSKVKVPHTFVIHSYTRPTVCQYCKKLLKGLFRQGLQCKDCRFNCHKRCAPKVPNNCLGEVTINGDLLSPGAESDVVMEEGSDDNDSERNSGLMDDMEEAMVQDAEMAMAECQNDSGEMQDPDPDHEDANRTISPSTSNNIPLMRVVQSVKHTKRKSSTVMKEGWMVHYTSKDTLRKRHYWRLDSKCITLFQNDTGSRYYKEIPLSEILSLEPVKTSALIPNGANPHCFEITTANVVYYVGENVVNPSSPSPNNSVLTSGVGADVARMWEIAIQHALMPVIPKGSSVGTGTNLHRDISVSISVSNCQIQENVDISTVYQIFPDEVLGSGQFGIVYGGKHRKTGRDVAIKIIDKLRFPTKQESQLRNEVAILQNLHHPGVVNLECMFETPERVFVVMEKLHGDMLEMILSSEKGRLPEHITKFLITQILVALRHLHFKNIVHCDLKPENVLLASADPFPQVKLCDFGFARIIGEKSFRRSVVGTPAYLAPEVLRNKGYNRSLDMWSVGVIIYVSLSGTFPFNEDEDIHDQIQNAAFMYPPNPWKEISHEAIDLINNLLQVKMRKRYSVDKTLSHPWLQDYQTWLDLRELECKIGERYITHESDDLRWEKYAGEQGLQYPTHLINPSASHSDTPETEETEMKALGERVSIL
VLA-4 inh – inhibition in a human VLA-4 binding assay; inhibition, % (about 7 µM as worked out from the volumes in the protocol); P13612; VLA-4 expressing cells, ligand binding flow cytometry; hit rate 0.2% among 330,000
DSG3 Ab inh – inhibitors of pemphigus antibody binding to human desmoglein-3 | DSG3-coupled beads, scFv-anti-DSG3-GFP binding, flow cytometry; stronger effect = lower value | binding (percent of control), % at 10 µM | hit rate 0.48% among 310,000 | AID 588358;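 active means binding more than 3 SD below its plate's average and above zero; inconclusive means below that plate limit but binding exactly zero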
HDAC3 inh – blocks human histone deacetylase 3; hit rate 0.15% among 320,000; AID 2718; recombinant HDAC3, fluorogenic peptide/trypsin coupled, fluorescence; O15379; inhibition, % at 8.3 µM; in the data active means inhibition above about 26%, passing the limit was not always enough; inconclusive means no clear call, values can overlap the other calls
LANA-H2B inh – blocks KSHV LANA binding to histone H2A/H2B; cell-free LANA-H2A/H2B peptide, fluorescence polarization; inhibition, % (test concentration not listed); hit rate 0.6% among 320,000; AID 2629; in the data active means inhibition mostly above about 10%, no sharp cut-off; inactive means mostly below about 6.7%
GRK2 CP1 – confirmation of human GRK2 inhibitors displacing RNA aptamer | shares compounds with GRK2 inh | bead-bound GRK2, FAM-aptamer displacement, flow cytometry | aptamer displacement, % at 10 µM | hit rate 4% among 2,000;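 active means aptamer displacement above 40%, near three times the noise of non-fluorescent compounds, on plates passing quality checks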;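 further: negative values mostly reflect intrinsic compound fluorescence rather than true enhancement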
FAM quench CP1 – quenches fluorescent RNA aptamer, GRK2 hit artifact; shares compounds with GRK2 inh; Carboxyfluorescein RNA aptamer on beads, flow cytometry quenching; stronger effect = lower value; fluorescence response (% of DMSO), % at 10 µM; AID 504580; 2,000 tested, under 10 active;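 active means compounds that quench the bead-bound fluorescent RNA probe, cutting fluorescence to under half of the solvent control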;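 further: counterscreen run without GRK2 so only probe quenching by compound is measured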
GRK2 CP2 – human GRK2 inhibition confirmation, cherry pick 2; inhibition of aptamer binding, % at 10 µM; bead-bound GRK2, FAM-aptamer displacement, flow cytometry; 360 tested, under 10 active; AID 504782; shares compounds with GRK2 inh;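 active means inhibition of aptamer binding above 40%, about triple the noise seen with nonglowing compounds, on plates passing quality control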;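 further: negative values mostly come from compounds that fluoresce themselves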
FAM quench CP2 – counter-screen for GRK2 binding hits: quenchers of fluorescent RNA aptamer | carboxyfluorescein RNA aptamer beads, flow cytometry quenching; stronger effect = lower value | fluorescence response vs DMSO, % at 10 µM | AID 588494 | 360 tested, under 10 active | shares compounds with GRK2 inh;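 active means response vs DMSO under 50%, meaning signal dropped by over half, treated as fluorescence quencher; inconclusive means no clear call, values can overlap the other calls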;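 further: labelled aptamer on streptavidin beads without GRK2 as a quench counter-screen; 100% = bead fluorescence of DMSO wells and lower means quenching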
An asterisk follows results filed as active; u = inconclusive; x = no result given. Unless noted, no stated cut-off is given here; in the data, active means inhibition above about 50%; inactive means the rest.

SMILES	GRK2 inh	PKD1 kinase inh	VLA-4 inh	DSG3 Ab inh	HDAC3 inh	LANA-H2B inh	GRK2 CP1	FAM quench CP1	others
CC1CC(=O)NN1C(=O)c1ccccc1 (stereo unspecified)	6	x	12	116	-4	2	x	x
Cc1ccc(S(=O)(=O)NCCC(=O)N2CCCCCCC2)cc1	3	x	2	100	8	4	x	x
OCCN1CCN(C(c2cccs2)c2ccc3cccnc3c2O)CC1 (stereo unspecified)	x	16	x	x	x	x	x	x
CCC(=O)N1CCc2cc(S(=O)(=O)CCC(=O)Nc3ccc(CC)cc3)ccc21	1	23	-1	93	2	-1	x	x	GRK2 CP2=12;FAM quench CP2=99
COCCn1c(SCC(=O)Nc2cccc(C)c2)nnc1C(C)C	41*	-2	2	106	-1	1	x	x	GRK2 CP2=5;FAM quench CP2=100
CCC1Sc2ccccc2N(CC(=O)NCCC(C)C)C1=O (stereo unspecified)	34	-10	21	81	0	0	-2	104
COc1ccc(C2Nc3ccccc3C(=O)N2Cc2ccco2)cc1COc1ccccc1F (stereo unspecified)	0	-1	7	103	-3	-5	x	x
COc1ccc(NS(=O)(=O)c2cccc3ccccc23)cc1	0	x	-10	111	-2	-1	x	x
COc1cccc(NC(=O)CSc2ccc3nnc(CCNC(=O)c4ccccc4)n3n2)c1	0	x	-13	106	-13	-7	x	x
Cc1cccc(C)c1NC(=O)CN1C(=O)CCSc2ccc(S(=O)(=O)N3CCCC3)cc21	42*	x	4	u	6	-4	-3	99
Cc1cc(=S)c2cccc(C)c2[nH]1	1	0	9	x	-1	-1	x	x
Cc1ccc(C(=O)COC(=O)COc2ccccc2[N+](=O)[O-])s1	3	x	-6	110	9	-4	x	x
COC(CNC(=O)CN1CCN(Cc2ccc(F)cc2Cl)C1=O)OC	17	x	5	97	-4	-1	-3	96
NS(=O)(=O)c1ccc(NC(=S)N2CCC(O)CC2)cc1	91*	2	0	110	3	2	2	99
COc1cc(/C=N/NC(=O)c2cccnc2)ccc1OS(=O)(=O)c1cc(C)ccc1C	4	3	11	106	-2	1	x	x
O=C(CSc1cn(CCNC(=O)c2cccs2)c2ccccc12)NCC1CCCO1 (stereo unspecified)	0	-13	21	95	1	-5	x	x	GRK2 CP2=-1;FAM quench CP2=101
Cc1nn(-c2ccccc2)c(C)c1/C=N/NC(=O)c1cc(-c2ccc(Cl)s2)[nH]n1	0	-9	15	103	-3	0	x	x
Cc1cc2cc(CNS(=O)(=O)c3ccccc3)ccc2n1C	54*	4	-6	86	x	7	3	84
CCc1nnc(NC(=O)CCS(=O)(=O)c2ccc(C)cc2)s1	0	x	4	105	1	1	7	99
COCCN(C(=O)c1ccccc1Oc1ccccc1)c1c(N)n(CC(C)C)c(=O)[nH]c1=O	41*	x	18	x	2	1	0	98
Cc1ccc(S(=O)(=O)N2C[C@H]3[C@H]4C(=O)N(c5ccccc5)C(=O)[C@H]4C[C@H](OC(=O)Nc4c(C)noc4C)[C@@]3(O)C2)cc1	x	x	x	104	x	x	x	x
O=C(COC(=O)CSc1ccc(Br)cc1)NCc1ccco1	0	x	-6	94	0	-20	x	x
O=C1CCN(C(=O)CSc2ccc(Cl)cc2)N1	0	0	-5	103	-6	3	x	x
O=S(=O)(NCc1ccc(F)cc1)c1ccc(-c2cnc(C3CC3)o2)cc1	51*	x	-4	111	-7	11	6	99
Cc1nc2c(cnn2CCO)c(=O)[nH]1	x	x	x	128	x	x	x	x
COCCN(C(=O)CSc1nnc(-c2ccccc2F)o1)c1c(N)n(CC(C)C)c(=O)[nH]c1=O	0	x	21	107	0	-3	x	x
CC1Nc2nc(N(C)C)[nH]c(=O)c2NC1C (stereo unspecified)	15	3	5	x	-8	x	1	104
